# Measurements: ChEMBL document CHEMBL4513216, “Probing the Open Global Health Chemical Diversity Library for Multistage-Active Starting Points for Next-Generation Antimalarials” (ACS Infect Dis, 2020)
# Screen size: about 69,000 compounds; about 8,600 (12%) showed an effect of 50% or more. The sample as a whole holds a higher share of strong results than the screen did.
# Test system: Plasmodium berghei
# Experiment: Screen against P. berghei liver stage (PbLuc), transformed with Luciferase, at 10uM
# Type: functional, HepG2
# Settings: tested at 10 uM
row,Compound,INHIBITION [%]
1,CC(C)NC(=O)N1Cc2nccn2CC(COc2cccnc2)C1 (centres undefined),22.4
2,COc1ccnc(CNc2nc(C)nc3ccsc23)c1,76.9
3,Fc1ccc(CN2CCCC2c2cncc(-n3ccnc3)n2)cc1 (centres undefined),22.7
4,c1cncc(CN2CCOC(c3ncn4c(C5CC5)cccc34)C2)c1 (centres undefined),14.2
5,CN(Cc1nnc(C2CC2)n1C)C1CCN(CCc2cccs2)C1 (centres undefined),-39.9
6,CC(Cn1cccn1)NC(=O)Cc1csc(C(C)C)n1 (centres undefined),0.914
7,COCC(=O)NCc1cccc(Br)c1,3.81
8,Cc1noc(C(C)N2CCN(CC(=O)N3CCCC3)CC2)n1 (centres undefined),8.99
9,Cc1nccnc1C1CCN(C2CCCC2O)CC1 (centres undefined),-59.6
10,Cc1ccc(C#N)c(N2CCC3(CCCN(C4CCOCC4)C3=O)C2)n1 (centres undefined),-20.8
11,CC1CCN(C(=O)c2ccn(COc3ccccc3)n2)CC1,-15.5
12,Cc1cc(OC(F)F)c(C(=O)N2CCN(C3CC3)CC2)s1,-3.47
13,COCCN1CCC(N(Cc2noc(C3CC3)n2)C(C)=O)C1 (centres undefined),23.4
14,CN(CCN1CCCC1)c1nccc(N2CCN[C@H]3CS(=O)(=O)C[C@H]32)n1,45.3
15,CC(C)CN1C(=O)CC[C@H]2CN(C(=O)Cn3ccccc3=O)CC[C@H]21,45.8
16,Cc1ccc(CN2CCOCC3(C2)CN(c2ccc(C)s2)C(=O)CO3)o1 (centres undefined),64.2
17,COC1(CNC(=O)NCc2ccccc2)CCSC1 (centres undefined),18.7
18,COc1cc(NC(=O)C2CC(=O)N(c3cccc(Br)c3)C2)ncn1 (centres undefined),63.8
19,O=C(Nc1ccccc1F)C1CN(C(=O)c2ccc3c(c2)OCO3)C1,46.1
20,Cc1cnn(CC2CCCN2C(=O)CCCc2nc(C)no2)c1 (centres undefined),-45.8
21,c1cnn([C@@H]2CN(Cc3nccs3)[C@@H]3CCCO[C@@H]32)c1,63.5
22,CSC(C)CCN1CCC(n2cc(C3CCCCC3)nn2)CC1 (centres undefined),67.7

row,Compound,INHIBITION [%]
1,CCOc1ccc(S(=O)(=O)NCc2cccnc2N(C)C)cc1,67.5
2,Cc1nc(C2CCCN2C(=O)Cc2ccc3c(c2)OCO3)nc(O)c1C (centres undefined),22
3,O=S(=O)(Cc1ccccc1)NCCc1nnc2n1CCC2,31.9
4,N#Cc1cccnc1Oc1cc(F)c(CN2CCCC2)c(Cl)c1,11.4
5,Cn1cccc1CCC(=O)N1CCC2(CC1)c1ccccc1CC2O (centres undefined),60.1
6,CCN(CC)CCCC(C)NC(=O)c1cccnc1-n1cccn1 (centres undefined),-7.13
7,c1cn2c(n1)CN(Cc1ccsc1)CC(Cn1cncn1)C2 (centres undefined),49.7
8,CS(=O)(=O)NCC1CCCCN1Cc1ccccc1C#N (centres undefined),-27.6
9,Cc1ccc(C2COCCN2C(=O)c2ccc(N(C)C)cc2)o1 (centres undefined),-0.79
10,COc1ccc(CN2CCc3c(nc(-c4ccccn4)[nH]c3=O)C2)cc1,-11.7
11,CC(C)N(C)C[C@H]1C[C@@H]2CN(Cc3ccco3)C[C@@H]2O1,8.74
12,CCOC(=O)CN1CCC2(CCCN(CCOc3ccccc3)C2)C1 (centres undefined),21.1
13,CCN(CC)CCN(C)Cc1cn(C)nc1-c1ccc2c(c1)OCCO2,39.4
14,COc1cc(N2CCO[C@H]3[C@@H](Oc4cccnc4)CC[C@@H]32)ncn1,23.5
15,Clc1cc(CN2CCCN3CCCC3C2)c2ncccc2c1 (centres undefined),55
16,CSCCC(NC(=O)c1ccc2ccccc2n1)C(=O)NC(C)C (centres undefined),40.5
17,COCC(=O)N1CCC2(CC1)CN(c1ccsc1)C(=O)CO2,64.9
18,CSCC(=O)Nc1cccc(Oc2ccccn2)c1,-9.93
19,Cc1nnc(NC(=O)CN2CCCC2c2noc(C(C)C)n2)s1 (centres undefined),-36.1
20,CC(C)N(C)Cc1cc(=O)n2c(n1)CN(C(=O)c1ccc[nH]1)CCC2,26.7
21,Cc1ccc(C(=O)Nc2cn[nH]c2)cc1F,0.5
22,O=C(CCCN1CCCCC1)NC(C(=O)O)c1cccc(F)c1 (centres undefined),-20

row,Compound,INHIBITION [%]
1,O=C1COC2(CCN(Cc3ccoc3)CC2)CN1,-0.813
2,COCC(=O)N1CCCC1c1ccc(C(=O)NCc2ccccc2Cl)s1 (centres undefined),-9.66
3,CN1C(=O)C2(CCCN(C(=O)c3cccnc3O)C2)c2ccccc21 (centres undefined),7.25
4,COc1ccc2c(c1)CC(NCc1cccc(OCC(N)=O)c1)CC2 (centres undefined),43.4
5,CC(C)C(=O)N1CCCc2c(cnn2-c2ccccc2)C1,9.05
6,Cc1ccnn1CCNC(=O)C1CCN(S(=O)(=O)c2ccc(F)cc2)C1 (centres undefined),41.2
7,Cc1ccccc1OCCn1cnc2oc(C)c(C(=O)O)c2c1=O,-16.3
8,Cc1ccc(C(=O)NCC2CCN(Cc3ccccc3C#N)C2)cn1 (centres undefined),58.6
9,Cc1c(C(C)NC(=O)N2CCN(C3CCCC3)CC2)cnn1C (centres undefined),70.9
10,COc1nccnc1N1CCC2(CCCN(C(C)C)C2=O)C1 (centres undefined),-9.17
11,CN(C1CCCC1)C(C)(C)C(=O)NCCS(C)(=O)=O,42.4
12,CNC(=O)c1ccc(C(=O)N2CCCC2c2cnn(C)c2)cn1 (centres undefined),59.4
13,Fc1cccc(-c2nnn3c2COC(CNCc2ccsc2)C3)c1 (centres undefined),52
14,Cc1cccc(C2(CNC(=O)C(C)S(C)(=O)=O)CCCC2)c1 (centres undefined),2.39
15,Cc1ccc(S(N)(=O)=O)cc1C(=O)NC1CCCN(C)C1 (centres undefined),3.46
16,COCCNC(=O)[C@@]12CCO[C@@H]1CCN(Cc1scnc1C)C2,8.67
17,CN(C)Cc1cnc(C2CCN(C(=O)c3cccc(Cl)c3)C2)[nH]1 (centres undefined),12.375
18,CCNC(=O)N1CCC(=Cc2ccccc2)CC1,63.3
19,O=C(CCc1cccc(Cl)c1)NS(=O)(=O)Cc1ccon1,35.1
20,CCN(Cc1nc(COC)no1)Cc1cc2ccc(F)cc2[nH]c1=O,0.546
21,Cc1ncc(C(=O)N2CCCC(C(=O)CCc3ccccc3)C2)s1 (centres undefined),16.3
22,Fc1cccnc1N1CCOCC2(CCCN(c3nncs3)C2)C1 (centres undefined),12.6

row,Compound,INHIBITION [%]
1,C[C@]12CCCCN(C(=O)c3ccccn3)[C@H]1CCCC(=O)N2,11.1
2,c1csc(CN2CCC3(CC2)CCN(CC2CC2)CC3)n1,23.3
3,CN(Cc1nnc2ccccn12)C(=O)CCC1CCCC1,54.7
4,O=C(c1cc(C2CC2)nc2onc(-c3ccccc3)c12)N1CC(O)C1,44.3
5,CN1CC(=O)N(c2ccsc2)CC12CCN(Cc1cnn(C)c1)C2 (centres undefined),-13
6,O=C(N[C@@H]1CCC[C@@H](N2CCOCC2)[C@@H]1O)c1ncccn1,36.4
7,Cc1ccc(C(=O)NS(=O)(=O)c2c(Cl)cccc2Cl)c(=O)[nH]1,19.4
8,CC(=O)N1CCN(Cc2c(C)sc3ccccc23)CC(O)C1 (centres undefined),35.4
9,CC(C)c1nc(N2CCC(N3CCSCC3)CC2)c2cnn(C)c2n1,21.1
10,CN(Cc1nc(COc2ccccc2)no1)CC1Cc2ccccc2O1 (centres undefined),8.07
11,O=C(NCC1CCC2(CC1)OCCO2)c1cccc(-n2cccn2)c1,30.2
12,Cc1noc(CNC(=O)CN(C)c2nc3c(F)cccc3s2)n1,47
13,COc1ccc(NC(=O)Cn2cc(-c3ccccc3)ncc2=O)cn1,44.9
14,CN1CCN(Cc2cn3c(n2)CN(Cc2ccc(F)cc2)CC3)CC1,-17.7
15,Cc1cc(CNc2nccc(N)n2)c2[nH]c(C)c(C)c2c1,66.9
16,Cc1noc(C)c1C(=O)N1CCCN(Cc2cscn2)CC1,9.64
17,Cc1cc(CN2CCOC(CN(C)c3cccnn3)C2)no1 (centres undefined),26.9
18,CCCN1CC[C@@H]2OC[C@H](C(=O)Nc3cccnc3)C[C@@H]2C1,59.9
19,O=C(c1ccnn1COc1ccc(Cl)cc1)N1CCCC1,1.45
20,CCOc1nnc(CN2CCC(c3nc4ccccc4[nH]3)CC2)s1,-35.9
21,O=C(NCc1ccco1)[C@@]12CCO[C@@H]1CCN(Cc1ccccn1)C2,-34.7
22,Cn1nc(C(C)(C)C)cc1NC(=O)Cn1ccccc1=O,54.3

row,Compound,INHIBITION [%]
1,CSCCCN1CC[C@@]2(O)CCN(c3ncccn3)C[C@H]2C1,38.3
2,O=C(C1CCS(=O)(=O)C1)N1CCN(c2cnccn2)CC1 (centres undefined),16.7
3,c1csc(CN2CCCN(c3ncnc4[nH]ccc34)CC2)c1,38.4
4,Cc1noc(C)c1CN1CCc2ncnc(-c3ccncc3)c2CC1,90.1
5,CN1C(=O)CCC12CCN(Cc1ccco1)CC2,16.1
6,CC(CC(=O)c1ccco1)NC(=O)c1ccccn1 (centres undefined),42.1
7,Cc1ccc(S(=O)(=O)Nc2ccc(N3CCSCC3)c(C(=O)O)c2)s1,43.9
8,c1cnn(-c2ccc(CCNC3CCN(C4CC4)C3)cc2)c1 (centres undefined),14.2
9,Cc1ncc(CN2CCOC(c3ccc(-c4ccccc4F)cn3)C2)s1 (centres undefined),95.3
10,COCCN(C)C[C@@H]1CN(Cc2ccnc3ccccc23)C[C@@H]1CO,17.5
11,COc1ccc(C(C)NCc2scnc2C)cc1Cn1cccn1 (centres undefined),35.3
12,O=C(NCCCN1CCCCC1)c1ccc(-n2ccc3ccccc32)s1,84.5
13,CN(C)S(=O)(=O)c1ccc(-c2nc(C#N)c(NC3CC3)o2)o1,15.4
14,Cc1cc(C)n(NC(=O)c2ccc(Cl)cc2Cl)c(=O)c1,60.4
15,CC(C)(C)c1cc(=O)n2c(n1)SCC(C(=O)NCc1cccs1)C2 (centres undefined),28
16,CN(CCN1CCCCCC1)c1nccc(N2CCC(O)C2)n1 (centres undefined),27.6
17,CC(=O)NCC(=O)N1Cc2cc(-c3cc[nH]n3)ccc2C1c1cnco1 (centres undefined),71.8
18,NC(=O)c1cccc(CCNCc2cnc(-c3cccs3)s2)c1,74
19,O=C(NC1(c2nnn(CCO)n2)CCCC1)c1ccccc1,-16.2
20,Cc1nc(N)c2ccc(C3CCCCN3)nc2n1 (centres undefined),29.35
21,Cn1cc(CN(Cc2ccccc2)Cc2ccccn2)cn1,1.62
